From PubChem BioAssay
Luc counter: Counterscreen for Luciferase (Kinase-Glo TM) Inhibition; Luciferin 4-monooxygenase (Photuris pensylvanica), Q27757; 0.28% of 200,000 active; AID 1379, 2008; Potency, µM (series often up to 38.3 µM), inactives show at the highest dose activity change, negative = inhibition, hits mostly inhibitors; Kinase-Glo luciferase, ATP luminescence, 8 min; also: potency is read from the fitted curve at half-maximal effect; % is scaled to controls: 0 for no effect and ±100 for the full control effect; nearly all actives have a fitted effect of over 60% in size
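Substrate mix (final 50 mM imidazole pH 7.2, 50 mM KCl, 7 mM MgCl2, 10 uM ATP, 0.01% Tween 20, 0.05% BSA) plus pin-tool compound, then Kinase-Glo detection mix; 8 min ambient, luminescence read.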
gsp agonist: qHTS for Agonist of gsp, the Etiologic Mutation Responsible for Fibrous Dysplasia/McCune-Albright Syndrome: qHTS; gsp mutant cells, cAMP HTRF, 30 min; Potency, µM (titrated, usually from 76.9 µM), for the others: top-dose activation (cAMP increase), actives largely listed as activators; 0.13% of 340,000 active; AID 624287, 2012; active = well fitted activation curve with a large enough effect; inconclusive = small, poorly fitted or top-dose-only effect, or another doubt; inactive = no such curve, though single readings can be large or run the other way; cell line not stated here;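 also: phosphodiesterase inhibitor Ro 20-1724 added with compounds to block cAMP breakdown; potency is read from the fitted curve at half-maximal effect; nearly all actives have a fitted effect of over 60% in size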
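Cells stably selected in G418 were plated at 2000/well, grown 16-24 hr, then given compounds in DMSO with the PDE inhibitor […] (300 uM solution added) for 30 min at 37C; cAMP was read by HTRF.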
RXFP1 ag: qHTS Assay for Agonists of the Relaxin Receptor RXFP1; AID 2676, 2010; HEK293T-RXFP1 cAMP TR-FRET, 30 min; response scale: percent of porcine relaxin response, buffer zero; 0.3% of 370,000 active; Relaxin receptor 1 (Homo sapiens), Q9HBX9; Potency, µM (top dose mostly 57.5 µM), for the others: top-dose activation, actives largely listed as activators; also: potency is read from the fitted curve at half-maximal effect; % is scaled to controls: 0 for no effect and ±100 for the full control effect; nearly all actives have a fitted effect of over 60% in size
Target sequence (Q9HBX9 whole entry, looked up): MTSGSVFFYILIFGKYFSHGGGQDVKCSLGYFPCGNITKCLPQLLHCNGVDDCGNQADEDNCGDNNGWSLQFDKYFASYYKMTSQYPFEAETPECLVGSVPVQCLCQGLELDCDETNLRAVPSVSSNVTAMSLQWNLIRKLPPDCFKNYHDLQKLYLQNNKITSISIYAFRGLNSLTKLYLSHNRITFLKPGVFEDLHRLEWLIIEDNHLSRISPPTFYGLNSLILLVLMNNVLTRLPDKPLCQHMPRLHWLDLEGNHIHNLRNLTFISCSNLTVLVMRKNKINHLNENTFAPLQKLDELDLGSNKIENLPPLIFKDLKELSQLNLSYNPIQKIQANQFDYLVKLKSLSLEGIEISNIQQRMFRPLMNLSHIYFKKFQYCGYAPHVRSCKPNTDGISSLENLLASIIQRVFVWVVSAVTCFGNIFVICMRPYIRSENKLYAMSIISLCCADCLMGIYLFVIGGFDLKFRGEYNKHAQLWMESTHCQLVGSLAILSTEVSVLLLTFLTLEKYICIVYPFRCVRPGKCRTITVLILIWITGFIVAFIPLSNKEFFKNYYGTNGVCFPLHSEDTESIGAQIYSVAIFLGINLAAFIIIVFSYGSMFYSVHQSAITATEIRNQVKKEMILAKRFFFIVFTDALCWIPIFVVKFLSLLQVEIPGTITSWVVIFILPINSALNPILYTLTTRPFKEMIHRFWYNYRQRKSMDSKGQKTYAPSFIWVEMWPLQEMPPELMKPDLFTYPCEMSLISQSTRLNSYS
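Agonist response is measured as cAMP accumulation in an RXFP1-transfected HEK293T line under PDE4 inhibition. Values are scaled between buffer-only and 29 nM porcine relaxin, and EC50s come from standard Hill equation fits.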
gsp antagonist: qHTS for Antagonists of gsp, the Etiologic Mutation Responsible for Fibrous Dysplasia/McCune-Albright Syndrome: qHTS; gsp-mutant cells, cAMP HTRF, 30 min; Potency, µM (titrated, usually from 76.9 µM), for the others: at the top dose activity change, negative = inhibition, hits mostly inhibitors; 0.4% of 340,000 active; AID 624288, 2012; calls by dose curve; cell line not stated here;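 also: intracellular cAMP measured with PDE inhibitor Ro 20-1724 present during compound exposure; potency is read from the fitted curve at half-maximal effect; % is scaled to controls: 0 for no effect and ±100 for the full control effect; nearly all actives have a fitted effect of over 65% in size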
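Measurement of cellular cAMP by homogeneous time-resolved fluorescence following a 30 min compound exposure at 37C. The PDE inhibitor […] was present throughout; the assay buffer was DPBS with 0.05% BSA and 0.005% Tween 20.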
miR-21 act: qHTS Assay for Modulators of miRNAs and/orActivators of miR-21 | HeLa miR-21 FLuc reporter, luciferase, 48 h | Potency, µM (series often up to 38.3 µM), inactives show at the highest dose activity change, positive = activation, most hits filed as activators | 340,000 tested, under 10 active;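 also: % of control where 0% means no effect; miR-21 action dims this reporter so a rising signal means less miR-21 action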
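Using DMEM plus 10% FBS, HeLa miR-21-FLuc cells are incubated with test compounds (final up to about 40uM) for 48 hours; firefly luciferase signal is then imaged following reagent-mediated lysis.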
RXFP1 antagonist: qHTS Assay for Antagonists of the Relaxin Receptor RXFP1; activity change, negative = inhibition, % at 57.5 µM; Relaxin receptor 1 (Homo sapiens), Q9HBX9; HEK293-RXFP1, relaxin-stimulated cAMP HTRF, 30 min; hits give low values; AID 1259400, 2018; 0.59% of 350,000 active;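 active = activity change of -60% or lower, but not beyond a set lower limit; inconclusive = change between -60% and -40%, or beyond the set limit; inactive = change above -40%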; also: % is scaled to controls: 0 for no effect and ±100 for the full control effect
The depositor's hits bear a star; ? = inconclusive; / = no result given; [ ] = another dose, or the depositor's remark. Only some compounds are listed: those with a hit (about 1% of all), similar ones and a draw of the others. Unless noted, calls follow the shape of the dose curve; as a rule, active = well fitted curve in the direction sought with a large enough effect; inconclusive = small, poorly fitted or top-dose-only effect, or another doubt; inactive = no such curve, though single readings can be large; an effect the other way counts as inactive or inconclusive.

SMILES | Luc counter | gsp agonist | RXFP1 ag | gsp antagonist | miR-21 act | RXFP1 antagonist
COC(=O)c1ccc(NC(=O)Nc2ccc(F)c(Cl)c2)cc1 | -0.6% | 0.5% | 2.7% | 35.5µM* | -2.1% | -20.4
O=[N+]([O-])c1cccc(S(=O)(=O)Nc2nc3ccccc3nc2Nc2cccc(S(=O)(=O)N3CCCCC3)c2)c1 | 3.0% | -15.6% | -0.1% | 17.8µM* | -2.1% | -8.0
CCOC(=O)CCCCC(=O)c1[nH]c(=O)[nH]c1CSc1nnc2c3cc(Br)ccc3n(C)c2n1 | 2.9% | / | 14.1µM* | / | -9.0% | /
CC(c1nnnn1C(C)(C)C)N(Cc1cccnc1)Cc1ccccc1Cl (stereo not drawn) | -2.0% | -27.1% | -0.2% | 39.8µM* | -0.8% | 3.2
CCCSc1nnc2c(n1)OC(c1ccc(Br)s1)Nc1ccccc1-2 (stereo not drawn) | / | / | 15.9% | / | -50.9% | -16.0
COc1ccccc1/C=C/C(=O)c1ccccc1 | / | 16.3% | 1.2% | -7.7% | 0.1% | 4.6
CCN(CC)c1ccc(NC(=O)c2cccn2-c2nnc(N3CCCCC3)s2)c(C)c1 | / | / | -1.5% | / | 22.3% | -60.3*
COc1cccc(C=Nc2ccc3c(c2)OCCO3)c1O | 7.94µM* | 9.2%[15.4 µM] | -4.8% | -12.9% | -29.5% | -19.9
O=[N+]([O-])c1cccc(S(=O)(=O)Nc2ccc(S(=O)(=O)N3CCCC3)cc2)c1 | / | -25.0% | / | -8.0% | / | -4.2
CCN(CC)c1nn2c(=O)c(C(=O)NCc3cccc(C)c3)cnc2s1 | / | / | 3.3% | / | -7.0% | -17.3
O=C1[C@H]2[C@H]3C=C[C@@H](C4[C@H]3[C@@H]3C(=O)N(CN5CCSCC5)C(=O)[C@H]43)[C@H]2C(=O)N1CN1CCSCC1 (stereo partly drawn) | -4.7%[7.66 µM] | / | / | / | / | /
CCOc1cccc(C2CC(=O)Nc3cc4c(cc32)OCCO4)c1 (stereo not drawn) | / | / | 5.8% | / | 20.6% | 2.6
O=C(O)Cn1cc(/C=C/[N+](=O)[O-])c2ccccc21 | -0.9% | 2.9%[15.4 µM] | 12.6% | 5.9% | 3.4% | 1.8
O=C(CC(=O)c1ccccc1O)c1ccc(F)cc1 | 10.1% | ? | 3.5% | 39.8µM* | 9.9% | -34.9
COc1cccc(CNS(=O)(=O)c2cc(CN3C(=O)c4cccnc4C3=O)ccc2OC)c1 | / | 5.9% | 21.4% | 4.2% | 1.9% | 13.2
Cc1ccc2c(C)c(C(=O)NCCN3CCCC(O)C3)oc2c1C (stereo not drawn) | / | -11.4% | 1.6% | 5.4% | -9.6% | -111.8*
O=C(NC(=S)Nc1cccnc1Cl)c1ccc(Cl)cc1 | / | 27.3% | -0.3% | -11.3% | -38.8% | -15.1
O=C(CCN1CCc2ccccc2CC1)c1ccc2c(c1)OCCO2 | -3.5% | -16.3% | 2.1% | 16.3% | ? | -64.7*
Oc1ccc(/C=N/NC(=S)NC2CC3CCC2C3)cc1 (stereo not drawn) | / | 10.3% | -0.9% | -9.6% | -26.1% | -25.0
O=C(CCCn1c(=S)[nH]c2cc3c(cc2c1=O)OCO3)NCc1cccc(Cl)c1 | / | 10.8% | ? | -2.6% | 2.4% | -102.8*
Cc1cc(C)n(C(C)CC(=O)Nc2ccc(C)c(N(C)C)c2)n1 (stereo not drawn) | / | / | 0.2% | / | -3.3% | -9.2
Cc1ccc(-n2c(SCC(N)=O)nc3c(oc4ccccc43)c2=O)cc1C | / | / | 2.1% | / | 25.2% | /
O=C(CCS(=O)(=O)c1ccc(Br)cc1)NC1CCCC1 | 6.4% | 3.98µM* | 0.7% | 10.1% | 0.0% | 7.3
CCCCOCCCNc1ncnc2c1[nH]c1ccccc12 | -1.0% | 0.4% | -2.8% | 7.94µM* | 24.1% | -2.7
CC/C=C(\C(=O)N[C@H]1C(=O)N2C(C(=O)OCOC(=O)C(C)(C)C)=C(COC(N)=O)CS[C@H]12)c1csc(N)n1 | / | / | / | / | / | -5.6
Cc1nc(-c2ccc(Cl)cc2)sc1CCNC(=O)c1cccs1 | / | / | 1.6% | / | 20.2% | -23.2
